Screening results deposited in PubChem BioAssay by National Center for Advancing Translational Sciences (NCATS).
Pol beta inh = DNA polymerase beta (human) inhibition. Pol beta primer extension/strand displacement, fluorescence kinetic. Potency, µM (highest dose often 114 µM), most hits filed as inhibitors. actives 1.3% (n = 340,000). AID 485314. P06746
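Curves were derived by four-parameter Hill fits of normalized qHTS data. The kinetic fluorescent primer-extension read was taken at 0 and 10 min after 50 nM substrate, following a 15 min room-temperature preincubation of 10 nM enzyme with compounds.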
WRN inhibitor = inhibitors of human WRN helicase | Q14191 | WRN helicase unwinding, fluorescent forked duplex, kinetic | Potency, µM (series often up to 114 µM), usual class: inhibitors | actives 0.46% (n = 360,000); also: nearly all actives have a fitted effect of over 55% in size
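Kinetic red-fluorescence monitoring (525/598 nm) tracks WRN helicase activity after 100 nM fluorophore-quencher forked duplex and 2 mM ATP are added to 20 nM enzyme pretreated 15 min at room temperature with compound.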
Pol kappa inh = blocks human DNA polymerase kappa activity; Potency, µM (highest dose often 107 µM), hits mostly inhibitors; purified Pol kappa, fluorescent DNA synthesis assay, 10 min; actives 0.53% (n = 400,000); Q9UBT6
Target sequence (Q9UBT6 whole entry, looked up): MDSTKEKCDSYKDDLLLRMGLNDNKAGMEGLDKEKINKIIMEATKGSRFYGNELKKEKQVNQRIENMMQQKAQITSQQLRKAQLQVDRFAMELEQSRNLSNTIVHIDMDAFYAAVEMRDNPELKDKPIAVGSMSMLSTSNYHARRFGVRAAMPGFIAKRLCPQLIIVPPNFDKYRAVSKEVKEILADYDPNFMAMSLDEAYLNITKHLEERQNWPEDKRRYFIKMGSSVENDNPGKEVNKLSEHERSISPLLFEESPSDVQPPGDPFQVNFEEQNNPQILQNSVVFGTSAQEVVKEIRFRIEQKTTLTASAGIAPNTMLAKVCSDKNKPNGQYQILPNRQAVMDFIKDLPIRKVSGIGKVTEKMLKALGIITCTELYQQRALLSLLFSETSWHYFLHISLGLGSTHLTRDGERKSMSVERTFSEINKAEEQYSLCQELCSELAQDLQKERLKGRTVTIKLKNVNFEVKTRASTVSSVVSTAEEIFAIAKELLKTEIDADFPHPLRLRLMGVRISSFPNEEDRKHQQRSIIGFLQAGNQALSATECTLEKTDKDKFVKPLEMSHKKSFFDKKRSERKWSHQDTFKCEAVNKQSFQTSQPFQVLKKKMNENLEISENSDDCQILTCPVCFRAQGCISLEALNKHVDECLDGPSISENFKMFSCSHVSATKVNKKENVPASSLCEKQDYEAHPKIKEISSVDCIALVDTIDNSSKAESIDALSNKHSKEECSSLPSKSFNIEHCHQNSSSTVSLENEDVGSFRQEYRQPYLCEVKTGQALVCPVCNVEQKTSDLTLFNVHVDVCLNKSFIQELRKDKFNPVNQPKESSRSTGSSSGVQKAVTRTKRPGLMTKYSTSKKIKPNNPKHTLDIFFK
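10 nM Pol kappa was preincubated with compounds for 15 min at room temperature. Reaction started with 50 nM (final) substrate. Fluorescence read kinetically at 0 and 10 min.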
POLH inh = blocks human DNA polymerase eta activity | Potency, µM (highest dose often 114 µM), actives largely listed as inhibitors | Q9Y253 | actives 1.2% (n = 390,000) | recombinant Pol eta, fluorescent DNA replication assay
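Fluorescent replication assay: 50 nM final substrate added after a 15 min room-temperature compound preincubation with 10 nM enzyme. Signal taken at 0 min and again at 10 min.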
Pol iota inh = inhibitors of human DNA polymerase iota; Q9UNA4; Pol iota fluorescent replication assay, 10 min; Potency, µM (doses to about 115 µM), most hits filed as inhibitors; actives 1% (n = 390,000)
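Pol iota at 10 nM preincubated 15 min with compounds at room temperature; reaction started with fluorescent substrate, 50 nM final. Fluorescence read kinetically at 0 and 10 min; buffer-only wells as negative control.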
Hits are given with their value; 0 = inactive; ? = inconclusive; - = no result given; ! = not active in a repeat; [ ] = dose if it differs, or a comment. Shown are actives, neighbours in structure and some others; about 2.3% of the full set was active somewhere. Calls follow the shape of the dose curve; as a rule, active = well fitted curve in the direction sought with a large enough effect; inconclusive = small, poorly fitted or top-dose-only effect, or another doubt; inactive = no such curve, though single readings can be large; an effect the other way counts as inactive or inconclusive.

SMILES | Pol beta inh | WRN inhibitor | Pol kappa inh | POLH inh | Pol iota inh
C=CCOc1ccc(/C=C2\SC(=S)N(C(C(=O)O)c3ccccc3)C2=O)cc1 (stereo unspecified) | 0 | 0[11.6 µM] | 0 | 79.4µM | ?
S=c1[nH]nc(-c2ccc(Cl)cc2)n1/N=C/c1ccco1 | 0 | 0 | 0 | 0 | 0
O=C(O)c1ccc(N=Cc2c(O)ccc3ccccc23)cc1 | 0 | 0[11.6 µM] | 0 | 0 | 13µM
CCCCN(CC)CCNC(=O)c1cc2c(-c3ccc(Cl)cc3)nn(C)c2s1 | 3.2µM | 0 | 0 | 0 | ?
Cc1nc(NCCc2ccc(S(N)(=O)=O)cc2)c2c3c(sc2n1)CCC3 | 0 | 0 | 0 | 0 | 0
COC/C=C/C1=CC2=CC(=O)C(C)(OC(=O)c3cnc4ccccc4n3)C(=O)C2=CN1c1ccc(CO)cc1 (stereo unspecified) | 1.8µM | - | - | - | -
CCOCCCNC(=O)Nc1cc(C(=O)NCc2ccc(C(C)C)cc2)ccc1N1CCCC1 | 0 | - | 0 | 0 | 0
CC[N+](CC)(CC)c1ccc(/C=C/c2ccnc3ccccc23)cc1 | - | - | 45µM | - | ?
O=C(CSc1nc2c([nH]c3ccccc32)c(=O)n1-c1ccc(F)cc1)N1CCCCCC1 | 0 | - | 0 | 0 | 0
COc1cc(OC)cc(C(=O)OCC(=O)Nc2nnc(-c3ccccc3)o2)c1 | - | 0 | 0 | 0 | 0
COC(=O)C1N2C(=O)[C@@H](NC(=O)COc3ccccc3)[C@H]2SC1(C)C (stereo partly specified) | - | 0 | 0 | 0 | 79µM!
O=C(O)c1cccc(S(=O)(=O)Nc2cccc(S(=O)(=O)N3CCCCCC3)c2)c1 | 0 | 0[11.6 µM] | 0 | 0 | 89µM
CCOc1cc(/C=N/NC(=O)c2nnn(-c3nonc3N)c2C)ccc1OCc1ccc(F)cc1 | 0 | 0 | 0 | 0 | 0
O=c1cc(COc2ncnc3ccccc23)nc2sccn12 | ? | 0 | 0 | 0 | 28µM
CC1=NN(c2ccccc2)C(=O)/C1=C/C=C/c1ccccc1 | 0 | 0[11.6 µM] | 0 | 16µM | 0
COc1ccc(Cl)cc1NC(=O)c1cc2c(=O)n3ccccc3nc2s1 | 7.1µM | - | 0 | - | 0
O=C(O)c1cc(N/N=C/c2c(O)ccc3ccccc23)ccc1Cl | 79µM | 0[11.6 µM] | ? | ? | ?
O=C(Nc1cc(C(F)(F)F)ccc1Cl)C1CCN(c2nnc(-n3cccc3)s2)CC1 | 4µM | 0 | 0 | ? | ?
C=C1C(=O)OC2C1CCC(C)=C1C(=O)C3OC3(C)C12 (stereo unspecified) | - | 0 | 0 | 89µM | ?
O=C(COC(=O)/C=C/c1ccc(Br)o1)NC1CCCCC1 | - | 0 | 79.4µM | ? | 22.4µM
CCCN(CCC)CCNC(=O)c1cc2c(-c3ccccc3F)nn(C)c2s1 | 0 | 0 | 0 | 0 | 0
CCCOc1ccc(C2c3c(-c4ccccc4O)n[nH]c3C(=O)N2CCCOCC)cc1OCC (stereo unspecified) | 0 | - | 0 | 0 | 0
Cc1ccc2nc(-c3ccc(NC(=O)CSc4nccc(=O)[nH]4)cc3)sc2c1 | 35µM | ? | 0 | 0 | 0
O=C(NCCCN1CCN(c2ccccc2)CC1)c1ccc2nc(CCc3ccccc3)oc2c1 | 0 | - | 0 | 0 | 0
Cc1ccc(C2CC(=O)N3CN(c4ccc(Br)cc4)CSC3=C2C#N)o1 (stereo unspecified) | 32µM | 0 | 0 | 0 | ?
SMILES | Pol beta inh | WRN inhibitor | Pol kappa inh | POLH inh | Pol iota inh
CN(CC(=O)O)c1ccc(C=O)cc1 | - | - | 0 | - | 0
COC(=O)CCCC1=CC2=CC(=O)C(C)(OC(=O)C3CCCC3)C(=O)C2=CO1 (stereo unspecified) | 45µM | ? | ? | 20µM | 22µM
O=[N+]([O-])c1cc(Cl)cc(/C=N\Nc2ccccn2)c1O | 0 | 0 | 0 | 0 | 0
O=S(=O)(NCC(c1ccco1)N1CCN(c2ccccc2)CC1)c1ccccc1 (stereo unspecified) | 0 | - | 0 | 0 | 0
CN=C1C=CC(=C(c2ccc(N(C)C)cc2)c2ccc(N(C)C)cc2)C=C1 | - | - | 0[19.4 µM] | - | -
CCCc1nn2c(=O)cc(COc3ccc(/C=C(\C#N)C(=O)Nc4ccccc4)cc3)nc2s1 | ? | - | 0 | 0 | 0
S=c1[nH]nc(-c2cccnc2)n1/N=C/C=C/c1ccco1 | 13µM | ? | 0 | ? | ?
COc1ccc2[nH]c(-c3ccc(F)cc3F)cc(=O)c2c1 | - | - | 0 | - | -
CCCn1c(=O)c2sccc2n2c(CCCC(=O)N3CCN(c4ccccc4)CC3)nnc12 | 0 | - | 0 | 0 | 0
